Sampled rows, rich in hits. Any-hit rate of the full collection: about 2.4%.
S1P4 antag – antagonists of human S1P4 receptor. inhibition, % at 4.98 µM. AID 1510. S1P4-expressing cells, antagonist mode, reporter read-out. 0.26% of 220,000 active; in the data active means inhibition above about 29%;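 further: 0% = wells stimulated with agonist and 100% = vehicle wells without agonist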
EP2 modulator – modulators of human EP2 prostaglandin E2 receptor. induction, % at 25 µM. AID 940. 0.83% of 260,000 active. EP2-expressing cells, cAMP HTRF FRET, PGE2 co-stimulation. P43116;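 active means compounds whose cAMP rise, as percent of the full-agonist control response, exceeds 60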;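 further: rat C6 glioma line stably carrying human EP2 under a CMV promoter; the protocol text gives 20 µM as final concentration; 100% = response of wells given 1 µM PGE2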
S1P4 ag – activates the human S1P4 receptor | S1P4-expressing cell line, agonist reporter assay | activation, % at 4.98 µM | 0.35% of 220,000 active; in the data active means activation above about 11%;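 further: 0% = DMSO vehicle and 100% = reference agonist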
PGE2 EP2 inh – EP2 receptor (human) inhibition. P43116. C6 glioma cells expressing human EP2, cAMP TR-FRET; cells stimulated with saturating PGE2. inhibition, % at 25 µM. 0.52% of 260,000 active;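 active means percent inhibition above 40 after rounding to a whole number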;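 further: rat C6 glioma host cells with rolipram phosphodiesterase inhibitor present; the protocol text gives 20 µM as final concentration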
INS promoter inh – TRM-6 insulin promoter activity inhibition; TRM-6 cells (human fetal islet line), insulin promoter-eGFP reporter, imaging; reporter expression induced with tamoxifen; inhibition, % at 2 µM; 0.9% of 130,000 active;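 active means inhibition above the mean plus 3 SD, with well images judged a real hit on visual review, cut at about 60% in these data, passing the limit was not always enough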
S1P3 antag – antagonists of human S1P3 receptor. CHO S1P3 NFAT-BLA reporter, FRET fluorescence, antagonist mode. 0.27% of 170,000 active. Q99500. inhibition, % at 4.98 µM;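 active means inhibition above the plate cutoff, the mean inhibition of test wells on that plate plus 3 SD, cut at about 28% in these data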;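 further: cells challenged with S1P at its EC80 of 0.8 µM; blue over green emission ratio from cleaved BLA substrate after 4 h stimulation; 0% = S1P-stimulated wells and 100% = unstimulated DMSO-only wells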
Target sequence (Q99500 whole entry, looked up): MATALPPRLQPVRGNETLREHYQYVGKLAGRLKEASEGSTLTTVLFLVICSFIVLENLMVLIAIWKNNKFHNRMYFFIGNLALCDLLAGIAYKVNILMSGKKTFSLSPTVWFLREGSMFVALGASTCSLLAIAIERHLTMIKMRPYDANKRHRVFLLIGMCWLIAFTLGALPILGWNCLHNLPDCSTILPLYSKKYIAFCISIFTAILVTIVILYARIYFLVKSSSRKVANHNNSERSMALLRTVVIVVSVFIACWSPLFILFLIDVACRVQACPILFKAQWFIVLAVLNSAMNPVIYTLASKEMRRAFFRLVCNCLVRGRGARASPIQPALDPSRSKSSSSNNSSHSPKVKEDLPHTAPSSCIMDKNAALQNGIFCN
EP2 confirm – EP2 receptor cAMP induction, counter-screens negative; shares compounds with EP2 modulator; C6 glioma EP2 cells, cAMP HTRF induction; plus low (about EC15) PGE2 agonist; calls only at 20 µM (by protocol); 47% of 1,300 active;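 active means cAMP induction above 50% in the main assay while under 30% in all four parallel counter assays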;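 further: rat C6 glioma cells stably expressing human EP2 receptor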
An asterisk follows results filed as active; i = inactive; ? = inconclusive; · = no result given; + = active, no number.

SMILES	S1P4 antag	EP2 modulator	S1P4 ag	PGE2 EP2 inh	INS promoter inh	S1P3 antag	EP2 confirm
Cc1ccc(C(=O)C2=C(O)C(=O)N(CCCn3ccnc3)C2c2ccc(OC(C)C)cc2)o1 (stereo unspecified)	-10	65*	0	13	67	-8	i
c1ccc(Cc2nc3ccccc3n2Cc2ccccc2)cc1	-19	75*	0	3	-16	·	+
CCOCCCNCC(O)c1ccccc1 (stereo unspecified)	-21	5	3	5	18	-1	·
COc1ccc(-c2nnc(S/C(=C/c3ccc(Cl)cc3)C(=O)O)o2)cc1	5	-23	1	4	40	-11	·
COc1ccc2[nH]c(=O)c(CN(C3CCCCC3)C(c3nnnn3C3CCCC3)C(C)C)cc2c1 (stereo unspecified)	·	-31	·	18	·	·	·
C=CCCC1(C)C(=O)N(c2ccccc2)c2ccccc21 (stereo unspecified)	0	77*	2	5	·	0	+
c1ccc(-c2nc(-c3ccncc3)no2)cc1	0	-9	0	27	?	-6	·
CC1(C)OC(c2ccccc2)=C/C(=C/C=Nc2ccccc2)O1	8	66*	2	14	-357	·	i
Cc1ccc(S(=O)(=O)c2ccc(Oc3cccc(C)c3)cc2)cc1	-9	78*	-1	8	19	·	i
COc1ccc2nc(N=Nc3ccc(N(C)C)cc3)sc2c1	-2	4	-3	·	28	·	·
COC(=O)c1cc2ccsc2n1Cc1ccccc1F	-1	71*	1	11	-100	5	+
CC(=O)c1ccc(Oc2cc(C)nc(NCc3ccccc3)n2)cc1	-8	15	2	7	69	·	·
O=C(COc1ccc(Br)cc1)Nc1ccc(-c2nnc(-c3ccco3)o2)cc1	-2	75*	-1	0	-16	44	i
CCOc1ccc(NC(=O)Nc2cc(-c3ccccc3)sc2C(=O)OC)cc1	-5	9	-2	10	·	-4	·
COc1ccccc1OCC(=O)Nc1ccc(-c2nnc(-c3ccco3)o2)cc1	-5	5	2	5	-56	-6	·
CCOC(=O)COc1ccc2nsnc2c1	-3	-11	-1	19	·	-15	·
C=C(C)CSc1nc2c(c(=O)[nH]c(=O)n2C)n1C/C=C/C	·	16	·	3	·	·	·
CN(c1ccccc1)c1nc(N2CCCC2)nc(-n2ccnc2)n1	-12	82*	-1	13	0	-28	+
N#C/C(=C/c1ccncc1)c1nc2ccccc2s1	8	-97	1	9	-128	-15	·
CC1CCN(C(C)C(=O)Nc2ccccc2-c2ccccc2)CC1 (stereo unspecified)	-10	82*	-1	3	-17	·	+
Cn1c(N2CCCC(C(=O)NC3CCCC3)C2)nc2ccccc21 (stereo unspecified)	·	-27	·	·	·	·	·
Cn1ccnc1C1(O)CCN(C(=O)c2ccccc2F)CC1	·	1	·	·	·	·	·
COc1ccc2c(COC(=O)c3n[nH]c4ccccc34)cc(=O)oc2c1	-22	75*	-3	10	24	·	i
CCOC(=O)CNC(=O)c1ccc2c(c1)OCCO2	-14	69*	1	14	·	5	i
CCC(=O)N(CCC(Cc1ccccc1)c1ccco1)Cc1ccco1 (stereo unspecified)	8	77*	1	9	·	11	i
SMILES	S1P4 antag	EP2 modulator	S1P4 ag	PGE2 EP2 inh	INS promoter inh	S1P3 antag	EP2 confirm
CCOc1ccc(N(C(C)C(=O)N2CCN(CC)CC2)S(C)(=O)=O)cc1 (stereo unspecified)	·	-8	·	2	·	·	·
CCOC(=O)C1=C(C)NC(=O)NC1c1ccoc1 (stereo unspecified)	-2	6	-1	11	·	8	·
CCOc1ccc2cc(/C=C/C(=O)c3ccc(C)cc3)c(=O)[nH]c2c1	·	-113	·	8	·	·	·
CSc1nc(Oc2ccc(F)cc2)c2ccccc2n1	-7	68*	0	12	23	·	+
CCN(CC)C(=O)Cn1cc(C(=O)OC)c2ccccc21	·	-40	·	12	·	·	·
Cc1ccccc1NC1=C(C(=O)c2ccccc2)N(C)S(=O)(=O)c2ccccc21	6	78*	1	12	·	·	+
O=C(CNCc1ccccc1Cl)Nc1ccccc1N1CCCCC1	-3	75*	1	2	·	5	+
Cc1noc(C)c1CSc1ncnc2sc3c(c12)CCC(C)C3 (stereo unspecified)	-13	70*	1	14	-3	10	i
Cc1onc(-c2ccccc2Cl)c1-c1nc(-c2ccncc2)no1	21	65*	0	-2	9	·	i
Cc1cc(C)c(S(=O)(=O)N(CC(=O)N2CCC(C(N)=O)CC2)C2CCCCC2)c(C)c1	·	-24	·	11	·	·	·
CC(C)Cc1nc(N2CCCCC2)c(C#N)c2c1CCC2	-9	89*	4	17	7	·	i
Cc1noc(C)c1COC(=O)C(c1ccccc1)c1ccccc1	-14	75*	1	5	-92	-5	i
COc1ccc(C(=O)NCC(=O)n2nc(C)cc2C)cc1OC	-14	66*	-1	8	38	·	i
Cc1ccc2[nH]c(=O)c(CN(CCCO)Cc3nnnn3CCc3ccccc3)cc2c1	·	-13	·	19	·	·	·
Cc1cccnc1N(C(=O)Nc1ccccc1)C1=NCC(C)(C)S1	-7	86*	1	9	-23	-6	+
CCOC(=O)C(C)n1cnc2sc3c(c2c1=O)CCC(C)C3 (stereo unspecified)	·	-1	·	13	·	·	·
COc1ccc2c(-c3ccccc3)cc(N3CCOCC3)nc2c1	-7	77*	0	12	19	14	+
O=C(C1CCCO1)N1CCN(c2c3c(nc4cc(-c5cccc(F)c5)nn24)CCC3)CC1 (stereo unspecified)	·	-1	·	17	·	·	·
Cn1c(=O)c2c(nc(SCC(=O)NC3CCCC3)n2Cc2ccc(Cl)cc2)n(C)c1=O	·	-36	·	9	·	·	·
COC(=O)c1c(NC(=O)CSc2nnc(-c3cccnc3)n2Cc2ccco2)sc(C)c1C	-37	55	2	7	-39	6	i
CC(C)Oc1cccc(C(=O)NC2=NCCS2)c1	10	-59	-2	8	50	-12	·
Cc1ccccc1NC(=O)/C(=C/c1ccco1)c1ccccc1	16	38	3	9	-26	·	·
Cc1ccc(Cn2c(=O)n(Cc3ccco3)c(=O)c3ccccc32)cc1	-17	68*	1	8	-4	-1	+
COc1ccc(CNCCNC(=O)c2cccs2)cc1	·	-36	·	7	·	·	·
COC(=O)c1c(-c2ccc(F)cc2)csc1NC(=O)C1CCCO1 (stereo unspecified)	14	66*	-3	5	·	0	i
Cc1ccc(S(=O)(=O)c2ccc(Cl)cc2)cc1S(=O)(=O)NCc1cccnc1	·	-66	·	10	·	·	·

Bioassay records as filed in PubChem.
